Several values for one entry are separate records, joined by “and”; a condition that tells them apart may be missing. Identical values can stand only once. In all, about 650,000 compounds went through this assay and about 6,800 (1%) were called active. The full list was thinned out, with actives kept by preference. A number with no mark means an inactive call. Cut-off read from the data, not from the text of the source: active = activation above about 4.9%; inactive = the rest.
target: G-protein coupled receptor 151 (Homo sapiens) (UniProt Q8TDV0); assay: activates the human receptor GPR151, primary screen, cell-based, PathHunter beta-arrestin, luminescence (AID 1508602); settings: PathHunter beta-arrestin GPR151 cells, at 11.2 µM, stronger effect = higher value;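 note: 0% = median of compound wells and 100% = cells with positive control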
Sequence (Q8TDV0 whole entry, looked up): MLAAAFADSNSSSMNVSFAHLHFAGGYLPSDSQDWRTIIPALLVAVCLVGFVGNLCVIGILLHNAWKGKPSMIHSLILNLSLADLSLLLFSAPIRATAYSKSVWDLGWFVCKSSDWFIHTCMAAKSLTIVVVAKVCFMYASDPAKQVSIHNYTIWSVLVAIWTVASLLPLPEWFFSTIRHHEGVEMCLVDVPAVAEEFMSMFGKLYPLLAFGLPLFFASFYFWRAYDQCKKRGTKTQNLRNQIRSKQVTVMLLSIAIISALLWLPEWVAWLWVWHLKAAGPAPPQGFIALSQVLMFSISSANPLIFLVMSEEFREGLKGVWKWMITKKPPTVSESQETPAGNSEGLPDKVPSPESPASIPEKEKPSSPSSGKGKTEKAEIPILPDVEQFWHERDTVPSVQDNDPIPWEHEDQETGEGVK

Row | Structure (SMILES) | activation
1 | Cc1ccc(NCc2ccccc2CO)cc1 | -5.47%
2 | CC(=O)Nc1ccc(NC(=O)/C=C\C(=O)O)cc1C | 2.3%
3 | COC(=O)CN1C=C(C(=O)OC)C(c2ccc(OC)c(O)c2)C(C(=O)OC)=C1 | 6.57% (active)
4 | COc1cccc(C2SCC(=O)N2c2cccc(C)c2)c1OC (stereo unspecified) | 5.36% (active)
5 | CCCOC(=O)C1=C(C)NC(=O)NC1c1ccc(Br)cc1 (stereo unspecified) | 9.45% (active)
6 | CCCCCCOC(=O)c1ccc(-c2ccc(-c3ccc(C(=O)OCCCCCC)cc3)cc2)cc1 | -1.7%
7 | CN1CC(=O)N2CCN(C(=O)OCc3ccccc3)C[C@@H]2C1=O | 5.14% (active)
8 | COc1ccc(/C=C(\C#N)C(=O)Nc2cccc(S(=O)(=O)N3CCCCC3)c2)cc1 | 6.12% (active)
9 | O=C(Cc1ccccc1)N/N=C/c1ccc([N+](=O)[O-])cc1 | -0.27%
10 | C=CCN(CC=C)C(=O)CSc1nnc2c3ccccc3n(C)c2n1 | 0.64%
11 | COc1ccc(-c2nnc(SCC(=O)NC(N)=O)o2)cc1 | 0.906%
12 | N#CCCN1c2ccccc2Sc2ccc(C(F)(F)F)cc21 | 1.1%
13 | c1ccc(NCc2cccc3ccccc23)nc1 | 5.45% (active)
14 | CCOC(=O)C(C#N)C(C#N)(C(=O)OCC)C1CCCCC1=O (stereo unspecified) | 2.95%
15 | CCOCCCNC(=O)NC1CCN(c2nc3ccccc3s2)CC1 | 5.41% (active)
16 | CC(=O)c1cccc(-c2nc(NCCOc3ccccc3)c3ncn(-c4ccccc4)c3n2)c1 | 0.401%
17 | COc1ccc(CN2CCNC(=O)C2CC(=O)N2CCCCC2)cc1OC (stereo unspecified) | 1.79%
18 | CCN1CCN(C(=O)Cn2nc(Cc3cccnc3)c3ccccc3c2=O)CC1 | 1.14%
19 | Cc1cc2c(cc1C)NC(CC(=O)Nc1ccc(Cl)cc1Cl)C(=O)N2 (stereo unspecified) | -1.58%
20 | COc1cccc2c1OCC(CN1CCN(C3CCCCC3)C(CCO)C1)=C2 (stereo unspecified) | 2.61%
21 | OCc1ccccc1CNc1ccc(F)cc1 | 10.3% (active)
22 | O=C1NCCN(Cc2ccc(F)c(F)c2)C1CC(=O)N1CCCC1 (stereo unspecified) | -0.422%
23 | Cc1ccc2nc3c(cc(C(=O)NC4CCCCC4)c(=N)n3C(C)C)c(=O)n2c1 | 0.735%

Row | Structure (SMILES) | activation
24 | O=C1N[C@@H](Cc2ccc(Cl)cc2)C(=O)N2C[C@@H](NCc3nc(-c4ccc(F)cc4)cs3)C[C@@H]12 | -2.22%
25 | Cc1ccc(N2C(=O)CC(NCc3ccc(F)cc3)C2=O)cc1 (stereo unspecified) | -0.0057%
26 | COc1ccccc1-n1c(C)nc2cc(C(=O)NCc3ccc4c(c3)OCO4)ccc21 | -0.911%
27 | OCCCNC(=S)Nc1ccccc1F | 0.421%
28 | Cc1cccc(-n2nc3c(c2NC(=O)C2CCCC2)CS(=O)(=O)C3)c1C | -1.12%
29 | O=C(O)c1cc([N+](=O)[O-])c(NCc2ccccc2)c([N+](=O)[O-])c1 | 0.643%
30 | O=C(c1cccc(N2C(=O)c3ccccc3C2=O)c1)N1CCOCC1 | -0.354%
31 | CC(=O)N(c1nc(C=O)cs1)c1ccccc1F | 1.55%
32 | CCN1C(=O)CC(C(=O)OC)C12CCN(Cc1ccc(OC)c(OC)c1)CC2 (stereo unspecified) | 2.97%
33 | CCCCSC1=C(C#N)C(c2ccc(OC)cc2)C2=C(CC(C)(C)CC2=O)N1 (stereo unspecified) | 1.78%
34 | CCCCN(C)C(=O)C1(c2ccc(OC)cc2)CCOCC1 | 0.343%
35 | CC1CCCN(CC(O)COc2ccc3c(c2)OCO3)C1 (stereo unspecified) | -0.477%
36 | COC(=O)C1=CN(Cc2ccc(OC)cc2)C=C(C(=O)OC)C1c1ccc(O)c(OC)c1 | 1.75%
37 | O=C(CSc1ccc(F)cc1)Nc1cccc2ccccc12 | 7.44% (active)
38 | CCOC(=O)c1cc2cccnc2nc1C | 0.721%
39 | CNC(=O)CSc1nc2c(c(=O)n(C)c(=O)n2C)n1Cc1ccc(F)cc1 | 0.114%
40 | Cc1cnc(CN(C)C(=O)CC2(c3ccccc3C)CC(=O)N(CCN(C)C)C2=O)[nH]1 (stereo unspecified) | 1.18%
41 | CCOC(=O)c1cccc(Nc2c(-c3ccccc3)c(=O)c2=O)c1 | -1.39%
42 | FC(F)(F)c1cccc(CNc2ccnc(N3CCOCC3)n2)c1 | 0.285%
43 | CCOC(=O)C1CCN(C(=O)CN2C(=O)c3cccnc3Oc3ccc(C)cc32)CC1 | 2.66%
44 | CCOC(=O)N1CCC(N2CCC(CO)(CCOc3ccccc3)CC2)CC1 | 0.442%
45 | COCCN1C(=O)CC(CC(=O)N(C)C(C)C)(c2ccccc2F)C1=O (stereo unspecified) | -1.69%
46 | Cc1ccc(OCC(=O)Nc2nncs2)cc1 | 0.547%

Row | Structure (SMILES) | activation
47 | CCC(=O)Nc1c(C(=O)Nc2ccccc2)oc2ccccc12 | -0.454%
48 | C[C@H]1Cc2c(COc3ccccc3)nc3c(c2CO1)CN(C(=O)Nc1cccc(C#N)c1)CC3 | -0.449%
49 | Cc1ccc(C)c(CN2CCC(n3nccc3NC(=O)C(C)(C)C)CC2)c1 | 5.02% (active)
50 | CC1CCCC(NC(=O)CSc2cc(=O)n(C)c3ccc(Cl)cc23)C1C (stereo unspecified) | 1.18%
51 | O=C(Cc1ccccc1)NCc1nnc2n1CCN(Cc1ccc(F)cc1)CC2 | -0.584%
52 | c1ccc(Nc2nccc(Nc3ccc(N4CCOCC4)cc3)n2)cc1 | 2.16%
53 | COc1ccc(-n2ccnc2SCC(=O)Nc2ccc(C)cc2)cc1 | 1.88%
54 | CCOC(=O)c1sc(NC(C)=O)c(C#N)c1C | -1.06% and -0.982%
55 | COc1ccccc1C(=O)N/C(=C\c1ccc2c(c1)OCO2)C(N)=O | 6.4% (active)
56 | CC12CCC(C(=O)Nc3c(Cl)cccc3Cl)(CC1=O)C2(C)C (stereo unspecified) | -0.214%
57 | CC(=O)N(CC(O)CO)c1c(I)c(C(=O)NCC(O)CO)c(I)c(C(=O)NCC(O)CO)c1I (stereo unspecified) | 0.874%
58 | CCc1ccc(CN(C)C(=O)CC2(c3ccccc3Cl)CC(=O)N(C)C2=O)cc1 (stereo unspecified) | 0.519%
59 | CN(Cc1cccc(C(F)(F)F)c1)C(=O)CC1C(=O)NCCN1Cc1ccccc1 (stereo unspecified) | -0.0176%
60 | CCOc1ccc(-n2c(C)nc3cc(C(=O)NCC(OCC)OCC)ccc32)cc1 | -0.917%
61 | Cc1ccnc(-n2c(=O)c3cc4c(=O)n(-c5cc(C)ccn5)c(=O)c4cc3c2=O)c1 | -0.463%
62 | COc1ccc(-c2cc(N)n(S(=O)(=O)c3ccc([N+](=O)[O-])cc3)n2)c(OC)c1 | -0.106%
63 | COC(=O)/C=C1/C(=O)Nc2ccccc21 | -0.452%
64 | C=CSC1=C(C#N)C(c2cccc3ccccc23)CC(=O)N1 (stereo unspecified) | 0.0614%
65 | COc1ccc(NC(=O)c2ccc(C(=O)Nc3ccc(OC)cc3)cc2)cc1 | -0.694%
66 | O=C(O)/C=C/c1ccccc1Cl | 5.27% (active)
67 | O=C(COc1ccc(Cl)cc1)Nc1ccc(F)c(F)c1 | 0.102%
68 | C=CCN1C(=O)/C(=C\c2cc(Br)ccc2OCC)C(=O)NC1=S | 0.0155%
69 | CCN(CC)S(=O)(=O)c1ccc(NC(=O)c2ccc(F)cc2)cc1 | -0.476%

Row | Structure (SMILES) | activation
70 | CN(Cc1nc(-c2ccc3c(c2)OCO3)no1)C1CCCc2ccccc21 (stereo unspecified) | 6.73% (active)
71 | CCC(Cc1ccccc1)NC(=O)c1ccco1 (stereo unspecified) | 0.495%
72 | COc1ccccc1C1N=C(c2ccc(C)cc2)CC(c2cc(Cl)ccc2O)N1 (stereo unspecified) | 1.39%
73 | COc1ccc(OC)c(C2=NOC(C(=O)Nc3cccc(O)c3)C2)c1 (stereo unspecified) | 1.6%
74 | C=CCNC(=O)/C(=C/c1ccc(Cl)cc1)NC(=O)c1ccccc1 | 3.04%
75 | Cc1ccc(/C=C2/C(=O)NC(=O)N(c3ccccc3)C2=O)cc1[N+](=O)[O-] | 7.87% (active)
76 | CC(C)CC(=O)NC(=S)Nc1ccc(F)cc1F | 2.41%
77 | Cc1ccc(NCC(=O)N/N=C\c2ccc(I)o2)cc1 | 5.65% (active)
78 | CCc1ccc2[nH]c3nc(SCC#N)nnc3c2c1 | -0.711%
79 | CSc1nc2sccn2c(=O)c1C(=O)NC(C)CO (stereo unspecified) | -0.408%
80 | CCC(=O)Nc1ccc(C(=O)c2ccccc2)cc1NC(=O)CC | 0.269%
81 | COc1ccc(CN2CCOc3ccc(C(C)(O)CN(C)C)cc3C2)c(Cl)c1OC (stereo unspecified) | -0.16%
82 | C[C@H]1Cc2c(COc3ccccc3)nc3c(c2CO1)CN(C(=O)NCc1ccco1)CC3 | 8.56% (active)
83 | CCN1/C(=C/c2ccc3cc(C)ccc3[n+]2CC)Sc2ccc(OC)cc21 | 1.84%
84 | CC/C(Cc1ccccc1)=N\NC(=O)c1ccccc1 | -1.22%
85 | CC(C)(C)c1ccc(C(=S)NCCCn2ccnc2)cc1 | 1.31%
86 | CCOC(=O)c1c(NC(=O)c2cc(S(N)(=O)=O)c(Cl)cc2Cl)sc2c1CCC(C)C2 (stereo unspecified) | 0.0074%
87 | COc1ccc(C=C(C#N)C#N)c(CSc2ccccn2)c1 | 5.44% (active)
88 | CCOC(=O)c1ccc(NC(=O)CSc2nc(NCc3ccc(Cl)cc3)c3ccccc3n2)cc1 | -0.895%
89 | Cn1nc2c(nc1=O)[nH]c1ccccc12 | -0.513%
90 | Cc1c(NC(=O)c2nn3c(C(F)(F)F)cc(-c4ccc(Cl)cc4)nc3c2Cl)c(=O)n(-c2ccccc2)n1C | -1.62%
91 | CCc1ccc(-c2oc(C)c(C)[n+]2[O-])cc1 | -2.56%

From PubChem BioAssay AID1508602 (The Scripps Research Institute Molecular Screening Center, 2020)
